Bim-Bcl-W: inhibitors of Bim binding to Bcl-W, primary screen, biochemical, multiplexed, bead-based flow cytometry; inhibition, % at 10 µM; Bim peptide-Bcl-W binding; AID 952, 2007; 190,000 tested, 0.02% active;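 also: higher means less fluorescent Bim peptide bound to Bcl-W beads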
Bcl-2 Bim block: inhibitors of Bim-Bcl-2 binding, primary screen, biochemical, multiplexed, human Bcl-2 family; Apoptosis regulator Bcl-2 (Homo sapiens), P10415; Bead-based flow cytometry, Bim peptide-Bcl-2 binding; inhibition, % at 10 µM; 190,000 tested, 0.06% active; in the data active = inhibition above about 40%
Target sequence (P10415 whole entry, looked up): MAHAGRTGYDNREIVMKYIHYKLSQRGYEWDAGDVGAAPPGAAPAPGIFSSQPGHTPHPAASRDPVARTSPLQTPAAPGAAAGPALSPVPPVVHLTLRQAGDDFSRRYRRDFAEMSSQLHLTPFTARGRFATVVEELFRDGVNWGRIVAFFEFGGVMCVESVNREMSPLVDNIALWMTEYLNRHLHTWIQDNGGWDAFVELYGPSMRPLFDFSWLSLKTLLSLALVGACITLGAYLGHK
Bim-Bfl-1: inhibitors of Bim binding to Bfl-1, primary screen, biochemical, multiplexed, bead-based flow cytometry | AID 1008, 2008 | Bim-Bfl-1 binding inhibition | 190,000 tested, 0.12% active | inhibition, % at 10 µM | Bcl-2-related protein A1 (Homo sapiens), Q16548
Target sequence (Q16548 whole entry, looked up): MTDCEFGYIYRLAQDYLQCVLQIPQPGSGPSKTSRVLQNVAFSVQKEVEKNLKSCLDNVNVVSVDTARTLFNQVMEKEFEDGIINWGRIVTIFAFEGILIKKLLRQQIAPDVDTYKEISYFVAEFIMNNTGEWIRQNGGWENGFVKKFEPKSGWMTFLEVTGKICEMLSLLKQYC
PKD1 inh: inhibitors of human PKD1 kinase, biochemical, fluorescence polarization | Serine/threonine-protein kinase D1 (Homo sapiens), Q15139 | PKD1 kinase fluorescence polarization assay | inhibition, % (concentration not given with the values) | 200,000 tested, 0.056% active | AID 797, 2007; in the data active = inhibition above about 50%
Bcl-XL Bim block: inhibitors of Bim-Bcl-XL binding, primary screen, biochemical, multiplexed, bead flow cytometry, human Bcl-XL | Bim peptide-Bcl-XL binding, fluorescence | inhibition, % at 10 µM | 190,000 tested, 0.04% active
Bim-Bcl-B: inhibitors of Bim-Bcl-B binding, primary screen, biochemical, multiplexed, human Bcl-2 family | Bcl-2-like protein 10 (Homo sapiens), Q9HD36 | bead-based flow cytometry, Bim peptide-Bcl-B binding | inhibition, % at 10 µM | 190,000 tested, 0.073% active | AID 951, 2007
Large screens that a line does not name were inactive. An excerpt weighted towards active compounds, which were near 0.24% of everything screened. Rule as the data show it, unless noted: active = inhibition above about 40%.

O=C(CSc1ccc2nnc(-c3ccccn3)n2n1)Nc1nccs1	Bcl-XL Bim block 40
COc1ccc(OC)c(NC(=O)CCCN2C(=S)NC(C)(C)CC2C)c1 (centres undefined)	Bim-Bcl-W 42, Bcl-2 Bim block 43, Bim-Bfl-1 50, Bcl-XL Bim block 49, Bim-Bcl-B 54
COc1ccccc1CNCc1cccc(Oc2ccccc2)c1	none
CCn1c(Cc2ccc(OC)cc2)nnc1SCC(=O)Nc1nc2ccccc2s1	none
CN(CC(=O)O/N=C(\N)c1ccc([N+](=O)[O-])cc1)S(=O)(=O)c1ccccc1	Bim-Bcl-B 72
CCOC(=O)CSC1=NC(=O)/C(=C\c2ccc(Cl)cc2)S1	Bim-Bfl-1 46
O=C(N/N=C/c1ccncc1)c1cccc(NC(=O)c2ccccc2Cl)c1	Bcl-XL Bim block 43
COc1cc(OC)cc(C(=O)/C=C2\Sc3ccccc3N2C)c1	none
O=C(CNC(=O)c1ccc(S(=O)(=O)N2CCCC2)cc1)N/N=C/c1ccc(Cl)cc1	none
O=C(O)CCCNc1cc(N2CCC3(CC2)OCCO3)c2noc3c2c1C(=O)c1ccccc1-3	Bim-Bfl-1 42
C#CCOCCOCCOCCNc1nc(N2CCN(C(=O)[C@H]([C@@H](C)CC)n3cc([C@@H](N)CC(C)C)nn3)CC2)nc(N2CCN(C(=O)[C@H](Cc3cc4ccccc4[nH]3)n3cc([C@@H](N)Cc4ccc(O)cc4)nn3)CC2)n1	Bcl-2 Bim block 80, Bim-Bfl-1 57, Bim-Bcl-B 71
Cc1ccc(C(=O)/C=C\C(=O)c2ccc(C)cc2)cc1	none
COc1cc(CNCCO)cc(Cl)c1OCc1ccc(Cl)cc1Cl	none
COC(=O)c1cc(OC)c(OC)cc1NC(=O)Nc1cccc(C(C)=O)c1	Bcl-2 Bim block 85, Bim-Bfl-1 62, Bim-Bcl-B 77
COc1ccc(/C=N/NC(=O)c2cccc(NC(=O)c3ccccc3Cl)c2)cc1OC	none
O=C(CNC(=O)c1ccc(S(=O)(=O)N2CCCC2)cc1)N/N=C/c1ccc(Cl)cc1Cl	Bim-Bcl-B 50
Cc1cc(-c2nnc(CCC(=O)NC(C)c3cccc4ccccc34)o2)no1 (centres undefined)	Bcl-2 Bim block 73, Bim-Bfl-1 44, Bim-Bcl-B 78
CC(/C=C/C(=O)c1ccc(C)cc1)=C\c1ccccc1	Bim-Bfl-1 47, Bcl-XL Bim block 48
CN(Cc1cccs1)C(=O)CCc1c[nH]c2ccccc12	Bcl-2 Bim block 48, Bim-Bcl-B 50
O=C(NC1=NCCS1)NC12CC3CC(CC(C3)C1)C2	Bcl-2 Bim block 84, Bim-Bfl-1 60, Bim-Bcl-B 84
Cc1ccc(OCc2nnc(NC(=O)c3ccco3)s2)cc1	none
COCCN=c1scc(-c2ccco2)n1/N=C/c1ccc(O)c(O)c1O	Bim-Bfl-1 41
CCc1cccc(CC)c1NC(=O)CSc1nnc(CCC(=O)O)c(=O)[nH]1	none
CC(C)(C)C1=CC(=O)C(=O)C(C(C)(C)C)=C1	Bim-Bfl-1 56
Cc1cc(C)c2c(c1)[C@@H]1C=CC[C@@H]1[C@H](c1ccc(S(=O)(=O)N3CCOCC3)cc1)N2	Bim-Bfl-1 53
CCN1/C(=C/c2ccc3cc(C)ccc3[n+]2C)Sc2ccc3sccc3c21	Bcl-2 Bim block 54, Bim-Bfl-1 46
Cc1ccc(NC(=O)CC2S/C(=N/N=C/c3c[nH]c4ccccc34)NC2=O)cc1 (centres undefined)	Bim-Bfl-1 42
CCN(CC)c1ccc(NC2=C(Cl)C(=O)c3ccccc3C2=O)cc1	Bim-Bfl-1 70
Cc1noc(C)c1COc1ccc(C(=O)Nc2cccnc2)cc1	Bim-Bcl-B 43
COC(=O)Cc1ccc(NC(=S)N2CCN(c3cccc(O)c3)CC2)cc1	Bim-Bcl-B 50
CCOC(=O)N1CCN(S(=O)(=O)c2cc(Br)cc3c2N(C(=O)CC)CC3)CC1	none
